Assay [1] in a line: NCI Yeast Anticancer Drug Screen. Data for the rad50 strain (AID 155).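 Note: 0% = growth of vehicle-only cultures of the same strain.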 To be noted: S. cerevisiae rad50 strain growth inhibition, stronger effect = higher value; at 50.0 µM unless noted. In outline: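 Genetically altered yeast (DNA repair pathway); compound treatment; growth inhibition vs vehicle ctrl.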
Assay [2] is described as follows: NCI Yeast Anticancer Drug Screen. Data for the mec2-1 strain (AID 157). As to conditions: S. cerevisiae mec2-1 strain, stronger effect = higher value; at 50.0 µM unless noted. In outline:
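Mutant yeast (mec2-1) grown with compound; growth inhibition relative to vehicle control reported.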

Assay [3] in a line: NCI Yeast Anticancer Drug Screen. Data for the sgs1 mgt1 strain (AID 161).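 Note: 0% = growth of cultures given vehicle only.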 As to conditions: S. cerevisiae sgs1 mgt1 strain, stronger effect = higher value; at 50.0 µM unless noted. In outline: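 Percent growth inhibition was derived by comparing compound-exposed mutant yeast with vehicle-exposed cultures. The strain carries alterations in DNA damage repair.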
Assay [4] in a line: NCI Yeast Anticancer Drug Screen. Data for the cln2 rad14 strain (AID 165).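 Note: 0% = growth equal to vehicle treated cultures.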 As to conditions: S. cerevisiae cln2 rad14 strain, stronger effect = higher value; at 50.0 µM unless noted. In outline: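 Readout is yeast growth inhibition versus vehicle-treated controls, using a strain with cln2 and rad14 alterations exposed to compound.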
A short description of assay [5]: NCI Yeast Anticancer Drug Screen. Data for the bub3 strain (AID 167). To be noted: S. cerevisiae bub3 mutant strain, stronger effect = higher value; at 50.0 µM unless noted. The essentials:
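Yeast carrying a defined mutation is treated with each compound, and growth is compared with that of vehicle-exposed cells to give inhibition.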

The nature of assay [6]: NCI Yeast Anticancer Drug Screen. Data for the mlh1 rad18 strain (AID 175). To be noted: S. cerevisiae mlh1 rad18 strain growth inhibition, stronger effect = higher value; at 50.0 µM unless noted. In outline: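 Genetically defined yeast (DNA repair-deficient) exposed to compounds; growth inhibition determined relative to vehicle.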

This is part of a sample that, as a whole, favours compounds with a hit. Of some 79,000 tested, about 15% had one in any assay. Values without a mark were called inactive. Activity calls are given as the source filed them. Cut-off read from the data, not from the text of the source: active = growth inhibition above about 70%; inactive = the rest.

Turning to `COc1ccc(N2C(N)=C(C#N)C(C#N)(C#N)C2c2cccc([N+](=O)[O-])c2)cc1` (stereo not given), the growth inhibition in assay [1] is 8.8%; in assay [2], -5.05%; in assay [3] it was -2.05%; in assay [4], 0.25%; in assay [5], -31.9%; in assay [6], 79.7% (active).
Take `Cc1ccc2sccc(=O)c2c1`: the growth inhibition in assay [1] was 1.05%; in assay [2] it was -2.1%; in assay [3], -8.95%; in assay [4] it was -12.8%; in assay [5] it was -5.95%; in assay [6] it was 7.6%.
For `CC1(C)CCC(CC(=O)O)(CC(=O)O)CC1`, the growth inhibition in assay [1] was -5.25%; in assay [2] it was 8.8%; in assay [3], -1.7%; in assay [4], -17.3%; in assay [5], -2.9%; in assay [6], 11.4%.
Take `O=C(NNC(=O)c1ccc(Cl)c(Cl)c1)c1ccccc1`: the growth inhibition in assay [1] is -13.8%; in assay [2], 3.1%; in assay [3] it was -6.05%; in assay [4], -7.95%; in assay [5] it was 2.75%; in assay [6], -15.9%.
Regarding `COc1cccc(C(=O)C2N=NCC2c2ccccc2)c1` (stereo not given), the growth inhibition in assay [1] was -17.4%; in assay [2], -5%; in assay [3], 2%; in assay [4] it was -15.2%; in assay [5] it was 61.5%; in assay [6], 29.9%.
Consider `Cc1ccc(-c2nc3ccc(Cl)cc3[nH]2)cc1`, for which the growth inhibition was -10.7% in assay [1]; 9.1% in assay [2]; 41.6% in assay [3]; 17.1% in assay [4]; 30.1% in assay [5]; 42.1% in assay [6].
With `ClC1c2cccc3cccc(c23)C1Cl` (stereo not given), the growth inhibition in assay [1] was 6.95%; in assay [2] it was 8.75%; in assay [3], -0.6%; in assay [4], 4.45%; in assay [5], 7.5%; in assay [6], 10.7%.
In the case of `O=C(OCCCl)c1ccc(Cl)c(Cl)c1`, the growth inhibition in assay [1] was 5.75%; in assay [2], -20.1%; in assay [3], 7.05%; in assay [4], 9%; in assay [5], 3.75%; in assay [6], -19.9%.
For the compound `O=c1[nH]c2ccc(O)cc2o1`, the growth inhibition was 33.2% in assay [1]; 17.8% in assay [2]; 27.6% in assay [3]; -10.1% in assay [4]; 12.9% in assay [5]; 22.2% in assay [6].
As to `CC(C)(C)N=NNc1cn(C2OC(CO)C(O)C2O)c(=O)[nH]c1=O` (stereo not given), the growth inhibition is -16.3% in assay [1]; -17.6% in assay [2]; -16.9% in assay [3]; 9.5% in assay [4]; -6.2% in assay [5]; -15.7% in assay [6].
In the case of `CCC1CN2CCc3cc(OC)c(OC)cc3C2CC1=O` (stereo not given), the growth inhibition in assay [1] is -11.3%; in assay [2], -5.4%; in assay [3], -8.65%; in assay [4], -2.65%; in assay [5] it was 1.15%; in assay [6], -22.1%.
Regarding `CC1(c2ccccc2)C(=O)c2ccccc2-c2ccccc21` (stereo not given), the growth inhibition in assay [1] was 63.5%; in assay [2], 48.4%; in assay [3], 63.8%; in assay [4], 3.45%; in assay [5], 24.7%; in assay [6], 24%.
In the case of `CN(C)C(=S)/N=c1\ssc(=S)n1Cc1ccccn1`, the growth inhibition in assay [1] is 3.05%; in assay [2], -11.9%; in assay [3], 1.8%; in assay [4] it was 22.1%; in assay [5] it was -9.55%; in assay [6], -10.9%.
For the compound `Cc1ccc(C(=O)C2C(=O)C(=O)OC2C2OC(=O)C(=O)C2C(=O)c2ccc(C)cc2)cc1` (stereo not given), the growth inhibition in assay [1] is 43.8%; in assay [2], 25.1%; in assay [3] it was 39.5%; in assay [4], 31.2%; in assay [5], -4.55%; in assay [6], 42.8%.
In the case of `O=C(O)c1cc(Cl)cc(C(=O)O)n1`, the growth inhibition in assay [1] is -19.4%; in assay [2] it was -1.75%; in assay [3] it was -11.8%; in assay [4], 16.1%; in assay [5] it was 4.65%; in assay [6] it was -1.7%.
As for `COc1ccc(/C=C/C(=O)O)c(OC)c1`, the growth inhibition is 1.25% in assay [1]; 30.9% in assay [2]; -7.55% in assay [3]; 25.2% in assay [4]; 28.1% in assay [5]; -9.7% in assay [6].
Turning to `CCCCCCC(=O)C/C(CCC(=O)N(Cc1ccccc1)Cc1ccccc1)=N\Nc1ccc([N+](=O)[O-])cc1[N+](=O)[O-]`, the growth inhibition in assay [1] was 12.8%; in assay [2] it was 16.1%; in assay [3] it was -13.3%; in assay [4] it was 27.4%; in assay [5], -11.4%; in assay [6], -20.5%.
Turning to `C/C(=N\Nc1nc2ccccc2s1)c1ccc2c(c1)Sc1ccccc1O2`, the growth inhibition is 42.9% in assay [1]; 7.7% in assay [2]; 11.9% in assay [3]; 21.8% in assay [4]; -1.8% in assay [5]; 15.9% in assay [6].
For the compound `COc1ccc(/C=N/N=C(/C(=O)c2ccc(OC)cc2)c2ccc(OC)cc2)cc1`, the growth inhibition in assay [1] was 32.6%; in assay [2], 0.3%; in assay [3] it was 11.8%; in assay [4], 3.2%; in assay [5], 2.2%; in assay [6], 6.8%.
For the compound `Cc1c(Cl)cccc1NC(=O)CCl`, the growth inhibition was 7.95% in assay [1]; 32.1% in assay [2]; 28.2% in assay [3]; 5.75% in assay [4]; -3.85% in assay [5]; 16.2% in assay [6].
